According to the supplement of paper PMC11732987, “Enantioselective OTUD7B fragment discovery through chemoproteomics screening and high-throughput optimisation” (Communications Chemistry, 2025):

Key:
Experiment in all cases: log2 ratio of Biotin-Ahx-Ub-VS probe labelling (fragment/DMSO); higher = less target engagement (more negative = stronger competition), active = hit call of the paper (q ≤ 0.05, log2 ratio ≤ -1)
Details in all cases: compound concentration: 200 uM; treatment time: 3 h
USP19 = biological target: T1, USP19 (UniProt O94966)
T1 sequence (whole entry): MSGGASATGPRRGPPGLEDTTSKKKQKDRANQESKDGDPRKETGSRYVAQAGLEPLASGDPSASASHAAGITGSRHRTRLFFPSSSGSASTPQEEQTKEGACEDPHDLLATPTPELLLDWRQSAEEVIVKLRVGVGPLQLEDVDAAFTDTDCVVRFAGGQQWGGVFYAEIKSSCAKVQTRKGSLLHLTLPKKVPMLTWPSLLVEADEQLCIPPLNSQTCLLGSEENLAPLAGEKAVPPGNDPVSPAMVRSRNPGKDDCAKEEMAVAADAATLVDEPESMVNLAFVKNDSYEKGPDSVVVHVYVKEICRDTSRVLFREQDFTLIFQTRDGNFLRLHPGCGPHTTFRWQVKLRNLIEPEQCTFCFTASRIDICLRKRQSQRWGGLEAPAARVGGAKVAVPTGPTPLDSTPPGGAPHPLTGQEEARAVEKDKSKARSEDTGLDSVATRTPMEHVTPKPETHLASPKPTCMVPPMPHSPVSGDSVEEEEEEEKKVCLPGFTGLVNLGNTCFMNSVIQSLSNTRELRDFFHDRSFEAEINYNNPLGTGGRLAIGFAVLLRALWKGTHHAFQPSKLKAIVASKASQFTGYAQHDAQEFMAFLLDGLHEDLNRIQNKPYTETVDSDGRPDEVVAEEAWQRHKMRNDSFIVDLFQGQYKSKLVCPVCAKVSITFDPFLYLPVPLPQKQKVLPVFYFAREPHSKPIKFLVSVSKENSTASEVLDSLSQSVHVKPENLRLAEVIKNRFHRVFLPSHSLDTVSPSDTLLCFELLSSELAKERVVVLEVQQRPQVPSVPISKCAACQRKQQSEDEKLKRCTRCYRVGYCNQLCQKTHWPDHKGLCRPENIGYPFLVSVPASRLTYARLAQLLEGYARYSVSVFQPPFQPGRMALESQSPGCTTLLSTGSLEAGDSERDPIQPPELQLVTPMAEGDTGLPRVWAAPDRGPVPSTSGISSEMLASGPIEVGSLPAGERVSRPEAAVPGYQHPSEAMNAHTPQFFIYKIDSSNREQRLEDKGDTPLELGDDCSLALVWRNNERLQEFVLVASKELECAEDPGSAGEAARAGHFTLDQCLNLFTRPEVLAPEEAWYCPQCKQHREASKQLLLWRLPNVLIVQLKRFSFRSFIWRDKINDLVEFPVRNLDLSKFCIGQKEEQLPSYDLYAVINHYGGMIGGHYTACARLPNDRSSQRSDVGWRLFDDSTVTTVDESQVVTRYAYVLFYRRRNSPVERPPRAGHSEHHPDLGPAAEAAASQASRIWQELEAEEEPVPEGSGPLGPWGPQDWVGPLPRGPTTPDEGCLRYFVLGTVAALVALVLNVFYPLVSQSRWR
Method in brief: (§1)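 Average log2 ratios of fragment over vehicle were obtained by unpaired t-test from global-median-normalised Spectronaut label-free quantities. Proteins with ≥2 unique peptides were included. HEK293T lysate (495 µg per sample) was treated in triplicate with fragment at 200 µM or vehicle for 3 h, then with Biotin-Ahx-Ub-VS at 0.5 µM final for 1 h, and labelled DUBs were NeutrAvidin-enriched and run by diaPASEF LC-MS/MS.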

USP22 = biological target: T2, USP22 (UniProt Q9UPT9)
T2 sequence (whole entry): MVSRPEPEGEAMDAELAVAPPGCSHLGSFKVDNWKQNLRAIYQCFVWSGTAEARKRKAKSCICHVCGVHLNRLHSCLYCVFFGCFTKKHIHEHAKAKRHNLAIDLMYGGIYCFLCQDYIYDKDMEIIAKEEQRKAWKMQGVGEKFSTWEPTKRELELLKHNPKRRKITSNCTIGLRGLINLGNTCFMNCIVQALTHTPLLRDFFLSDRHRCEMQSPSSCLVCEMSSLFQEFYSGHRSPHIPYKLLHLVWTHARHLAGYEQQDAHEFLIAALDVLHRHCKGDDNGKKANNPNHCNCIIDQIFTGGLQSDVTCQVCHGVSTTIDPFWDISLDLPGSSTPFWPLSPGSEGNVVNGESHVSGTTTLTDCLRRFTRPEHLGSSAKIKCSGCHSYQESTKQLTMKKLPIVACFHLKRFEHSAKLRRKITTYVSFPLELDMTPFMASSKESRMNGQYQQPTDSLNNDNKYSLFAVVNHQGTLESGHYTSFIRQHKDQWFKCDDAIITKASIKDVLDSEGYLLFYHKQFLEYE
Method in brief: as §1

USP24 = USP24 (UniProt Q9UPU5)
Method in brief: as §1

USP25 = biological target: T3, USP25 (UniProt Q9UHP3)
T3 sequence (whole entry): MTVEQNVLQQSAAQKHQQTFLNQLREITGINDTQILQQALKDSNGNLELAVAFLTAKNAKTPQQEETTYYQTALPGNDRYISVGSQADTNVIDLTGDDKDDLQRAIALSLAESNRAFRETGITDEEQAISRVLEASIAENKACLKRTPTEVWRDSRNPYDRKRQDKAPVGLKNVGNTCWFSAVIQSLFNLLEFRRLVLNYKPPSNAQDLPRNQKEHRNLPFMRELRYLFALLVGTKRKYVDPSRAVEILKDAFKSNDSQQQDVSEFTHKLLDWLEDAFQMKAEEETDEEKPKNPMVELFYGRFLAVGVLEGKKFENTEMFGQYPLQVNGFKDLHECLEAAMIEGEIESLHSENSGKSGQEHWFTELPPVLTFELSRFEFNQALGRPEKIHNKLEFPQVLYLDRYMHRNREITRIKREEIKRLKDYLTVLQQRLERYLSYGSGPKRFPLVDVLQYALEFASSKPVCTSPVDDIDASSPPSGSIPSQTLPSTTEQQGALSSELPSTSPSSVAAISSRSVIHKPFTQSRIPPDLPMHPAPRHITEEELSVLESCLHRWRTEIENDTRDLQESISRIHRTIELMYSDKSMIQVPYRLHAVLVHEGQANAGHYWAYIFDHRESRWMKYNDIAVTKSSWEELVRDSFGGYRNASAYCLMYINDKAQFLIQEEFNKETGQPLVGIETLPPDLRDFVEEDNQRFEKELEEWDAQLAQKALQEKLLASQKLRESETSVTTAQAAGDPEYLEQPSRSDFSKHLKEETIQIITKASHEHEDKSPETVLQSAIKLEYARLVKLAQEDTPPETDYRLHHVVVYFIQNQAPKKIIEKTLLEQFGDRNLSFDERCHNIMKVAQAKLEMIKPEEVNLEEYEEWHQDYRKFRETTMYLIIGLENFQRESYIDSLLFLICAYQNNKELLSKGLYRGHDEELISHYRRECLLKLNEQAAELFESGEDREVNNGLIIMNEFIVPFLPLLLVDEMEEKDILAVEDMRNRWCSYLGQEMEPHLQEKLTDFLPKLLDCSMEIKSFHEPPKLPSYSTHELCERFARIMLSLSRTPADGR
Method in brief: as §1

USP28 = biological target: T4, USP28 (UniProt Q96RU2)
T4 sequence (whole entry): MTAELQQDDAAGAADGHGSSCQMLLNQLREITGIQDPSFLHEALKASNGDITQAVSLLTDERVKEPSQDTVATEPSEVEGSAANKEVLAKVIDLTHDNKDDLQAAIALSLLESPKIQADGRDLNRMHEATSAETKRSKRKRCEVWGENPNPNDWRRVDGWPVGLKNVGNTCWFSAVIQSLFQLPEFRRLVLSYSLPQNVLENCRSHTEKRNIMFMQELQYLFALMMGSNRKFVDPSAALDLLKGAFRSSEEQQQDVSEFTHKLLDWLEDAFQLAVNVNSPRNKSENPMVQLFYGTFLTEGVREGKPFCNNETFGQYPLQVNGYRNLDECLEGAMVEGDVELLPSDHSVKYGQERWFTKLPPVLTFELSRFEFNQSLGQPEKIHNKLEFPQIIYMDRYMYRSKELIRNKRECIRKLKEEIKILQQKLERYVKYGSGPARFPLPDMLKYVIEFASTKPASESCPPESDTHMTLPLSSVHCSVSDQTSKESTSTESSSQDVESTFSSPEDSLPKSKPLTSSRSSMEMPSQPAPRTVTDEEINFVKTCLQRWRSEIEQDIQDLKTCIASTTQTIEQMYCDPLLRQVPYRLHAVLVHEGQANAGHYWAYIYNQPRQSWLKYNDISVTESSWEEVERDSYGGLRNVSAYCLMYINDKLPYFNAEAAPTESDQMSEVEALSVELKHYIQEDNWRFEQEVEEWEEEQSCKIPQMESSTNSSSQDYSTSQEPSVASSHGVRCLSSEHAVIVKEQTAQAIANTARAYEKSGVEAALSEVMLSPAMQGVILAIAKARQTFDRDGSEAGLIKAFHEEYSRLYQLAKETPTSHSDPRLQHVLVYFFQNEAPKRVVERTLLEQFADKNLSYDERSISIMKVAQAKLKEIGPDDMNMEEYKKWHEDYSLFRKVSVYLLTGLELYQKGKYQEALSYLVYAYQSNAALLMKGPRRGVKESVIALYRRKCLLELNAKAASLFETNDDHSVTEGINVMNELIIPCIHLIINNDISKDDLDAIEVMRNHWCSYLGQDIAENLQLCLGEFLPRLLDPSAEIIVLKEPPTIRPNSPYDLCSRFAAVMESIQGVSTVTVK
Method in brief: as §1

Measured: log2 ratio of Biotin-Ahx-Ub-VS probe labelling

Chain of USP24 (Q9UPU5 whole entry): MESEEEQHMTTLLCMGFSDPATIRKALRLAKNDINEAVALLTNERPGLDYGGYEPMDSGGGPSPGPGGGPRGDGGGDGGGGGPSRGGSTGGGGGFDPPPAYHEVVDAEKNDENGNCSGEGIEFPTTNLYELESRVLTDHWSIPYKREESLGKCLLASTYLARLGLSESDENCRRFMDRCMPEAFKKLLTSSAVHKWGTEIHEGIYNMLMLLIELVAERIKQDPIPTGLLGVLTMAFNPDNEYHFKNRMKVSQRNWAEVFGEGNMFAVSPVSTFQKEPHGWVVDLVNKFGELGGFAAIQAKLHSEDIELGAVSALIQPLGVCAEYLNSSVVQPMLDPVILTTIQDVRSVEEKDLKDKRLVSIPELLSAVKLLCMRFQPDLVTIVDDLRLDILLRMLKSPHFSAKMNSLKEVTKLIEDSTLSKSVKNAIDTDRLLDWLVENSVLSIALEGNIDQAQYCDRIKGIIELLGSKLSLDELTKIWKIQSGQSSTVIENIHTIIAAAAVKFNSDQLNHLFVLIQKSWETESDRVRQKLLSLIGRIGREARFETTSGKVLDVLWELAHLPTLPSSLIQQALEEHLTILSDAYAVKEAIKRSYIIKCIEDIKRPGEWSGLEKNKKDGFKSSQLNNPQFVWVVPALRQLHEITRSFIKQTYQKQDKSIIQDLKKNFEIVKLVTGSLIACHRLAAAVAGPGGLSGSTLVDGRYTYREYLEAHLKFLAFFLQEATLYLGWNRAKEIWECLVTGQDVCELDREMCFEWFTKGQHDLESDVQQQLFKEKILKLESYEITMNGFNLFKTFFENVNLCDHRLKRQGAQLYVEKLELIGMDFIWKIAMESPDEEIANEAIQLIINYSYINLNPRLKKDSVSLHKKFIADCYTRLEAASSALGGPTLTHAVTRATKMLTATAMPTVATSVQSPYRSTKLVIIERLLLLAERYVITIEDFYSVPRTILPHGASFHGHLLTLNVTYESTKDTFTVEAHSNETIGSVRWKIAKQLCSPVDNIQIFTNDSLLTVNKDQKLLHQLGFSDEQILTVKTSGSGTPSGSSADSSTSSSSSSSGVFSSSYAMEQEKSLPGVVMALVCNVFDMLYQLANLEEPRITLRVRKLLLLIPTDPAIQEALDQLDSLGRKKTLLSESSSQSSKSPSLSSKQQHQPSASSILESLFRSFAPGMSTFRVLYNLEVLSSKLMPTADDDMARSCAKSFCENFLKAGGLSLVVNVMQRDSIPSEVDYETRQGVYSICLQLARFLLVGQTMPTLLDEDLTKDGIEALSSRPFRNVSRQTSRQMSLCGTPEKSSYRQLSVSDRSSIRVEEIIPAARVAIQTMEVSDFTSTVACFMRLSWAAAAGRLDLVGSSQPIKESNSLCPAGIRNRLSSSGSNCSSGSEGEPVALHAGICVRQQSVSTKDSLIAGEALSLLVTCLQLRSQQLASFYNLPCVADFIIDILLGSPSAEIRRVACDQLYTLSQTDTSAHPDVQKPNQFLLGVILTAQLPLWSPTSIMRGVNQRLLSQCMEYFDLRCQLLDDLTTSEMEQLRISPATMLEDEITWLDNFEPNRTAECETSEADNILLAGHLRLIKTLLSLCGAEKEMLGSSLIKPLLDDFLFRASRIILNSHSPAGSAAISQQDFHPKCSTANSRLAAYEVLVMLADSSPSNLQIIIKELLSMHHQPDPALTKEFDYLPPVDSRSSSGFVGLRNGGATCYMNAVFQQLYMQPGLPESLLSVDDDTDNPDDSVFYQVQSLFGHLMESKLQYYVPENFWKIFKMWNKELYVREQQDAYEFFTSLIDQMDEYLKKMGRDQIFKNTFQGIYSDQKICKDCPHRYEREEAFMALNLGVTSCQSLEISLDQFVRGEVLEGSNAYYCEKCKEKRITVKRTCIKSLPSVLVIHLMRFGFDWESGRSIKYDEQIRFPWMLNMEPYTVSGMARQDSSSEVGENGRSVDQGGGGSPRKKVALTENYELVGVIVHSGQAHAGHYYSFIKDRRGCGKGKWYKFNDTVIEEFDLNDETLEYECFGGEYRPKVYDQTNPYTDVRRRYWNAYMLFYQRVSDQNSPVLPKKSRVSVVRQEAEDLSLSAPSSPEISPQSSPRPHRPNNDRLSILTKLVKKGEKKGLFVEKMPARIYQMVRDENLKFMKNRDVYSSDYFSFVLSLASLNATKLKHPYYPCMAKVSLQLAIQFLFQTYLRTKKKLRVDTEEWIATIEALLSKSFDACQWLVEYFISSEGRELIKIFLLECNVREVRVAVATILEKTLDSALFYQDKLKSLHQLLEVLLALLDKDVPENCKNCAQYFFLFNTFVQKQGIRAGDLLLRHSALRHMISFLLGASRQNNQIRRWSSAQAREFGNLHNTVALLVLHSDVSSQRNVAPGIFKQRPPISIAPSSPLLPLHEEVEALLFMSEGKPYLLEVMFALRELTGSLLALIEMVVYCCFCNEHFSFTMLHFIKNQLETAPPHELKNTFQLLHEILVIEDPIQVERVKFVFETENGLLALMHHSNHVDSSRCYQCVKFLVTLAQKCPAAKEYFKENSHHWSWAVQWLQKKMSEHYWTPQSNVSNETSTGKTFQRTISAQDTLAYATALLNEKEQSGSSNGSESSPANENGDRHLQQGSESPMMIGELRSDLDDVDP

Cl.O=C(CN1CCN(C(=O)CCl)CC1)Nc1ccc(F)cc1
inactive: USP19 -0.172 | USP22 0.179 | USP24 -0.098 | USP25 0.0867 | USP28 0.0845
